# Test results published in the supplement of paper PMC4371806.
# Over roughly 2,300 compounds, “plate-normalized OD600 growth (mean of duplicates)” has its median near 0.29; the lowest 2% begin near 0.22. What follows is part of a selection rich in the lowest values, with near analogues and random picks from the rest.
# System: Escherichia coli BW25113
# Experiment: plate-normalized OD600 growth (mean of duplicates) (OD600 (normalized)); higher = more growth (less inhibition)
# Conditions: 10 µM
# Description: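 E. coli BW25113 in LB (100 µl, 96-well, no shaking) was exposed to 10 µM of each compound from a ~30,000-member library and grown at 37°C for 24 h or 15°C for 48 h, in duplicate. Growth was read as OD600 and the duplicate ODs were normalized across screening plates to correct plate-to-plate variation. Hits were >3σ below the mean OD600 at 15°C and <2σ below the mean at 37°C.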
Compound,"plate-normalized OD600 growth (temperature: 15°C, 48 h)","plate-normalized OD600 growth (temperature: 37°C, 24 h)"
Cc1oc(-c2ccccc2)cc1C(=O)N1CCN(c2ccc([N+](=O)[O-])cc2)CC1,0.265,0.667
CC1(C)C2CCC1(C)C(N/C(=C(/C(Cl)=C(Cl)Cl)[N+](=O)[O-])n1nnc3ccccc31)C2 (stereo unspecified),0.253,0.629
Cc1nc(-c2ccccn2)nc(NCCNc2cccc(C(F)(F)F)n2)c1Cl,0.257,0.626
Cc1cc(C=Nc2ccc(Cl)c(O)c2)c(C)n1-c1ccc(Cl)cc1,0.248,0.605
C=CCn1c2ccccc2c2nnc(SCC(=O)Nc3ncccn3)nc21,0.245,0.599
CCOC(=O)/C(C(C)=O)=C1/SCC(C)S1 (stereo unspecified),0.235,0.609
NS(=O)(=O)c1ccc(-n2ncc3ccccc3c2=O)cc1,0.214,0.646
O=C(CNC(=O)C(c1ccccc1)c1ccccc1)N/N=C/c1cc(Br)ccc1O,0.237,0.617
O=[N+]([O-])c1ccc(-c2ncn[nH]2)cc1,0.209,0.607
O=C(c1ccco1)N1CCC(c2ccccc2)C1 (stereo unspecified),0.201,0.642
COc1ccc(/C=N/NC(=O)COc2ccc(Cl)cc2)cc1I,0.257,0.62
Cc1ccc2c(c1)N(CCO)C(C)(C)CC2C (stereo unspecified),0.211,0.651
C/C(=N/OC(=O)c1ccc(Cl)cc1)c1ccc(F)cc1,0.236,0.601
Cc1cc(N2CCCC2)ccc1/C=N/n1cnnc1,0.259,0.687
O=C1/C(=C\c2ccccc2)N=C(c2ccccc2)N1CNc1nccs1,0.254,0.585
CCOC(=O)COc1nc(-c2ccccc2)cc(-c2ccccc2)c1C#N,0.251,0.629
COc1ccc(Nc2nc(N/N=C/c3ccc(-c4cccc(C(=O)O)c4)o3)nc(Nc3ccccc3)n2)cc1,0.226,0.634
O=C(COc1ccc(/C=N/NC(=O)CO)cc1)NCC1CCCO1 (stereo unspecified),0.227,0.668
O=C(Nc1ccccc1C(=O)NC1CCCCNC1=O)c1cccs1 (stereo unspecified),0.253,0.638
OCCCc1cccc(C(F)(F)F)c1,0.242,0.586
O=c1[nH]c2cccnc2[nH]c1=O,0.233,0.617
O=C1CC2(CCCC2)C(=O)N1CCNc1nccc(C(F)(F)F)n1,0.261,0.637
Cc1cccc(-n2c(C)cc(C=Nc3ccc(Cl)cc3O)c2C)c1,0.249,0.613
N#CCC(=O)N(Cc1ccccc1F)C(=O)NC1CCCCC1,0.263,0.647

Compound,"plate-normalized OD600 growth (temperature: 15°C, 48 h)","plate-normalized OD600 growth (temperature: 37°C, 24 h)"
Cc1cc(C(O)(C(F)(F)F)C(F)(F)F)cc(C)c1O,0.249,0.618
C/C(=N/NC(=O)COc1cccc(Cl)c1)c1ccc(Cl)cc1,0.248,0.631
NC(N)=Nc1nc(-c2cc(Cl)sc2Cl)cs1,0.242,0.607
Cc1cc(=O)oc2n[nH]c(-c3ccccc3)c12,0.258,0.64
CCc1ccc(NC(=O)CSc2nnc3n(N)cnn23)cc1,0.238,0.609
CC(C)(C)OC(=O)NC(Cc1ccc(OCc2ccccc2)cc1)C(=O)O (stereo unspecified),0.26,0.615
O=C1CC(NCc2ccco2)C(=O)N1c1ccc(OC(F)(F)Cl)cc1 (stereo unspecified),0.268,0.642
O=C(CNC(=O)C(c1ccccc1)c1ccccc1)N/N=C/c1ccc(-c2ccc(Cl)c(Cl)c2)o1,0.238,0.611
Cc1cc2c(cc1C)CN(c1ccc(C(=O)N/N=C/c3ccccc3O)cc1)C2,0.25,0.63
CC(C)CSc1ncnc2scc(-c3ccccc3)c12,0.235,0.631
Cc1cc(C)c(C(=O)CSc2nc3ccccc3[nH]2)c(C)c1,0.213,0.626
CCN(CC)C(=O)NC(=O)c1c(C)cc(Cl)nc1Cl,0.243,0.63
COc1ccc2[nH]c(C)c(CCNS(=O)(=O)c3cc(Cl)ccc3Cl)c2c1,0.249,0.606
CN1N=C(SCc2ccc(Cl)cc2Cl)Sc2c1cnn(C)c2=O,0.25,0.591
O/N=C\c1sccc1Oc1ccccc1,0.254,0.635
COCc1cc(C)c2c(n1)sc1c2nc(C)n2c3ccccc3nc12,0.244,0.619
COCc1cc(C)nc2sc(C(=O)OC)c(N)c12,0.243,0.626
N#CCS(=O)(=O)c1cccs1,0.217,0.626
Cc1nnn(-c2nonc2N)c1C(=O)NNC(=O)c1ccc(Cl)c(Cl)c1,0.243,0.606
O=C1/C(=C\c2ccc(Cl)cc2Cl)N=C(c2ccccc2)N1C1CC1,0.241,0.577
CC(Oc1ccccc1)C(=O)Nc1ccc(Cl)cc1 (stereo unspecified),0.222,0.64
CCC/C=N/NC(=O)c1ccc(N2CCCC2=O)cc1,0.26,0.647
O=C(Oc1ccc(N(C(=O)c2ccccc2)S(=O)(=O)c2cccs2)cc1)c1ccccc1,0.225,0.622
CC(C)CC(=O)N(NC(=O)c1ccccc1)c1ccccc1,0.22,0.615

Compound,"plate-normalized OD600 growth (temperature: 15°C, 48 h)","plate-normalized OD600 growth (temperature: 37°C, 24 h)"
CCOC(=O)c1ccc(-n2nnnc2C(c2ccc(Cl)cc2Cl)N2CCOCC2)cc1 (stereo unspecified),0.241,0.645
O=C(O)c1cccc(S(=O)(=O)Nc2ccc(Cl)cc2)c1,0.257,0.625
Cc1ccc(S(=O)(=O)N=C(Nc2ccc(O)c(Cl)c2)c2ccccc2)cc1,0.232,0.618
COc1ccc(C2SCC(=O)N2CCN2CCCCC2)cc1 (stereo unspecified),0.238,0.618
Cc1cccc(NC(=O)COc2ccccc2C(=O)NCCNc2ccc([N+](=O)[O-])cc2)c1,0.209,0.656
CCCCOc1cccc(NC(=O)CCSc2nccn2C)c1,0.25,0.643
C=CCn1c(C(O)c2ccccc2)n[nH]c1=S (stereo unspecified),0.247,0.613
COc1ccc(OC)c(NC(=O)c2ccc(N3C(=O)/C(=C/c4ccc(Cl)cc4)N=C3c3ccccc3)cc2)c1,0.216,0.634
CCN=C(NCC)SC1CC(=O)N(c2ccc(C(=O)O)cc2)C1=O (stereo unspecified),0.246,0.617
Nc1c(C(=O)c2ccc(Br)cc2)sc2nc(-c3ccccc3)cc(-c3ccccc3)c12,0.256,0.621
O=C(NC1Cc2ccccc2C1)c1cncc(Br)c1,0.281,0.658
O=C(O)CCCN1C(=O)C(=O)C(=C(O)c2ccccc2)C1c1ccc(Br)cc1 (stereo unspecified),0.226,0.646
CCOC(=O)c1cnn(-c2ccc(NS(=O)(=O)c3ccc(Cl)cc3)cc2)c1C(F)(F)F,0.233,0.609
CCCCOc1cc(C(=O)O)ccc1OC,0.261,0.64
CS/C(N)=N\N=C/c1c(F)cccc1Cl,0.258,0.652
CC(=O)Nc1ccc(NC(=O)CSc2nnc(NS(C)(=O)=O)s2)cc1,0.252,0.63
O=c1[nH]nc(-c2ccc(N3CCN(CCO)CC3)c([N+](=O)[O-])c2)c2ccccc12,0.242,0.616
CC12CCC(C1)C(C)(C)C2NC(=O)c1cccs1 (stereo unspecified),0.26,0.639
O=C(CSc1nc2ccccc2s1)Nc1cccn2cc(-c3ccccc3)nc12,0.263,0.614
COc1cc(NC(=S)N2CCN(c3ccccc3OC)CC2)c(OC)cc1Cl,0.231,0.614
C/C(=N/O)c1ccc2c(c1)C(C)(C)CCC2(C)C,0.256,0.629
CCOc1cc(/C=N/n2cnc3sc4c(c3c2=O)CCCC4)cc(Br)c1OCc1ccc(Cl)cc1,0.245,0.619
O=c1[nH]c(-c2cn[nH]c2-c2ccc(F)cc2)nc2sc3c(c12)CCCC3,0.237,0.637
O=C(N/N=C/c1ccc(OC(=O)c2cccc(F)c2)cc1)C1=NNC(c2ccccc2)(c2ccccc2)C1,0.267,0.624

Compound,"plate-normalized OD600 growth (temperature: 15°C, 48 h)","plate-normalized OD600 growth (temperature: 37°C, 24 h)"
Cc1oc(CC(C)C)cc1C(=O)Nc1cccc(C(=O)O)c1,0.255,0.643
COC(=O)CSc1nc(N)cc(=O)[nH]1,0.247,0.605
COc1c(Cl)cnc(Cl)c1C(N)=O,0.265,0.636
CSCCC(NC(=O)c1ccccc1)C(=O)OCC(=O)Nc1ccccc1C#N (stereo unspecified),0.236,0.619
COc1ccc(/C=N/Nc2nnnn2-c2cccc3ccccc23)cc1OC,0.253,0.627
CCN(CC)c1ccc(C2C(C(=O)OC3CCCCC3)=C(C)NC3=C2C(=O)CC(c2ccc(Cl)cc2)C3)cc1 (stereo unspecified),0.238,0.614
Cc1ccc2nc(Cl)c(C=Nc3ccccn3)cc2c1,0.226,0.611
Cc1nn(CC(=O)NNC(=O)COc2ccc(Cl)cc2Cl)c(C)c1Br,0.235,0.607
Cc1cc(NC(=NS(=O)(=O)c2ccc(Br)cc2)c2ccccc2)cc(C)c1O,0.251,0.652
Cc1ccc(N(C)C(=S)Nc2ccc3nc[nH]c(=O)c3c2)cc1C,0.237,0.625
NC(N)=NC(N)=Nc1ccccc1C(F)(F)F,0.243,0.604
CC(=O)c1cnn(-c2ccccc2)c1C,0.259,0.623
Cc1noc(N)c1C(N)=S,0.247,0.612
COc1ccc(C(=O)NCC(=O)N/N=C(\C)c2cccc(N)c2)cc1OC,0.249,0.633
N/C(=N/OC(=O)c1ccccc1)c1ccc(-c2csnn2)cc1,0.252,0.6
Cc1ccccc1COC(=O)c1ccc(-c2nnn(Cc3ccccc3C)n2)cc1,0.244,0.611
CC(C)(C)S(=O)(=O)/C(C#N)=C/N1CCCCC1,0.267,0.62
COC(=O)C1=NN(c2ccccc2Cl)C2(S1)c1ccccc1C(C)=NN2c1ccccc1 (stereo unspecified),0.234,0.641
CCOC(=O)C(=CNNC(=O)c1ccccc1-n1cccc1)C(=O)OCC,0.213,0.618
CCN(CC)c1ccc(NC(=O)c2c(F)cccc2F)c(N(CC)CC)n1,0.235,0.602
COc1ccc(C2CC(=O)N2C2(C(=O)Nc3c(C)cccc3C)CCCCC2)cc1OC (stereo unspecified),0.24,0.605
